From PubChem BioAssay
Sampled rows, rich in hits. Any-hit rate of the full collection: about 21%.
ELG1 DNA repair = qHTS screen for small molecules that inhibit ELG1-dependent DNA repair in human embryonic kidney (HEK293T) cells expressing luciferase-tagged ELG1; HEK293T ELG1-luciferase reporter, luminescence, 16 h; DNA damage induced by 5-fluorouridine; Potency, µM (top dose mostly 46.1 µM), without a hit: top-dose activity change, negative = inhibition, usual class: inhibitors; hit rate 2.3% among 330,000; note: potency is the fitted concentration of half-maximal effect; nearly all actives have a fitted effect of over 55% in size
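DMSO vehicle served as the neutral condition. Each well held 2,000 cells given 5-fluorouridine plus compound; after 16 hr at 37 °C/5% CO2, ONE-Glo was added and luciferase measured 30 min later.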
VP16 counter = VP16 counterscreen qHTS for inhibitors of ROR gamma transcriptional activity. Drosophila S2 Gal4-VP16 UAS-luciferase, luminescence, 20 h. Potency, µM (highest dose often 53.6 µM), for the others: top-dose activity, negative = inhibition, actives largely listed as inhibitors. hit rate 3.5% among 310,000. AID 2546, 2010;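 note: Gal4-VP16 expression switched on by copper sulfate through the metallothionein promoter; potency is the fitted concentration of half-maximal effect; nearly all actives have a fitted effect of over 50% in size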
TDP1 cell noCPT = qHTS for Inhibitors of human tyrosyl-DNA phosphodiesterase 1 (TDP1): qHTS in cells in absence of CPT; DT40 Tdp1-/- hTDP1 cells, no CPT, ATP luminescence, 48 h; Potency, µM (highest dose often 46.2 µM), without a hit: top-dose activity change, negative = growth inhibition, hits mostly inhibitors; hit rate 15% among 420,000; AID 686978, 2013; note: potency is the fitted concentration of half-maximal effect; nearly all actives have a fitted effect of over 55% in size
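No-CPT arm: Tdp1-/-;hTDP1 DT40 cells (400/well) plus compounds, incubated ≥48 hr at 37 °C. Readout CellTiter-Glo luminescence.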
IL1B secr inh = qHTS for Inhibitors of Inflammasome Signaling: IL-1-beta AlphaLISA Primary Screen. activity change, % at 57.5 µM. THP-1 LPS/ATP IL-1B secretion, AlphaLISA, 16 h; hits give low values. hit rate 4.7% among 360,000; in the data active = activity change below about -50%; inconclusive = mostly about -30% to -49%
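THP-1 cells pretreated 1 hr with compounds (up to 57.5 uM final), then stimulated with LPS (250 ng/mL final) plus ATP (1.25 mM final); secreted IL-1B measured by AlphaLISA after 16 hr, decreased signal indicating inhibition.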
TDP1 cell CPT = qHTS for Inhibitors of human tyrosyl-DNA phosphodiesterase 1 (TDP1): qHTS in cells in presence of CPT. chicken DT40 Tdp1-/-;hTDP1 cells + 20 nM CPT, ATP luminescence, 48 h. AID 686979, 2013. Potency, µM (doses to about 46.2 µM), for the others: at the highest dose activity change, negative = growth inhibition, actives largely listed as inhibitors. hit rate 12% among 420,000; note: potency is the fitted concentration of half-maximal effect; nearly all actives have a fitted effect of over 55% in size
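Chicken DT40 Tdp1-/- cells complemented with human TDP1, 400 cells/well, exposed to compounds plus 20 nM camptothecin for at least 48 h at 37 C; viability read as ATP content by CellTiter-Glo luminescence.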
RORgamma inh = qHTS for inhibitors of ROR gamma transcriptional activity; Potency, µM (doses to about 53.6 µM), for the others: top-dose activity change, negative = inhibition, hits mostly inhibitors; Drosophila S2 Gal4-RORgamma UAS-luciferase reporter, 20 h; AID 2551, 2010; hit rate 5.4% among 310,000; note: potency is the fitted concentration of half-maximal effect; nearly all actives have a fitted effect of over 60% in size
Target sequence (P51450 whole entry, looked up, the tested form may be a part): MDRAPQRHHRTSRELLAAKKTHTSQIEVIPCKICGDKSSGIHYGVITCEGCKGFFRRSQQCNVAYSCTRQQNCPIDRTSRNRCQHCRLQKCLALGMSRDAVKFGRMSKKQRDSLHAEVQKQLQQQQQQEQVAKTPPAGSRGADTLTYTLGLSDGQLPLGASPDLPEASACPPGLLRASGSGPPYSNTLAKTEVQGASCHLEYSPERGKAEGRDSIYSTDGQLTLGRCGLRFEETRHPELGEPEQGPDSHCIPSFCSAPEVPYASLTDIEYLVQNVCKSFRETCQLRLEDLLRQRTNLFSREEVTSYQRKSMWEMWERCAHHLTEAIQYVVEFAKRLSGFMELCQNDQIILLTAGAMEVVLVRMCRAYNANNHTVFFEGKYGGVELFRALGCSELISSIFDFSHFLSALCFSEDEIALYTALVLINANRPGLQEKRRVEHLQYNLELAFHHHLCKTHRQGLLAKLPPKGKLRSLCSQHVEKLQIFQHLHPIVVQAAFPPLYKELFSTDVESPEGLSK
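A Gal4/UAS one-hybrid system in insect cells: metallothionein-promoter Gal4–ROR gamma fusion plus Photinus luciferase reporter. Copper sulfate 700 uM final, 20 hr ambient incubation, luminescent detection after 10 min with reagent.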
Active calls of the source: *; u = inconclusive; x = no result shown; [ ] = another dose, or the depositor's remark. Unless noted, calls come from the whole dose curve; as a rule, active = well fitted curve in the direction sought with a large enough effect; inconclusive = small, poorly fitted or top-dose-only effect, or another doubt; inactive = no such curve, though single readings can be large; an effect the other way counts as inactive or inconclusive. % is set by controls: 0 for no effect and ±100 for the full control effect.

SMILES	ELG1 DNA repair	VP16 counter	TDP1 cell noCPT	IL1B secr inh	TDP1 cell CPT	RORgamma inh
CN1CCN(C(=O)C[C@H]2CC[C@H]3[C@@H](COC[C@@H](O)CN3Cc3cccc(F)c3)O2)CC1	x	x	4%	12	-13%	x
O=C1C=C(O)c2cccc(O)c2C1=O	u	-1%	u	15	26µM*	18%
Cc1ccc(S(=O)(=O)N2[C@@H](c3ccc(Cl)cc3)C(C(=O)O)=C[C@H]2C(C)(C)C)cc1	0%	x	-20%	32	-12%	x
CCN(C(=O)COC(=O)CCCc1c[nH]c2ccccc12)c1c(N)n(Cc2ccccc2)c(=O)[nH]c1=O	x	x	-26%	11	u	x
O=C(NCC1(N2CCCCC2)CCCCC1)c1ccc(-n2cc(NC(=O)c3cccnc3)cn2)cc1	x	x	u	x	-5%	x
COC(=O)c1ccc2nc(-c3ccc(C)cc3)c(CC3CCCCC3)n2c1	x	x	16µM*	9	21µM*	x
Cc1ccc(Nc2ccc(N3CCN(C(=O)c4ccc([N+](=O)[O-])cc4)CC3)nn2)cc1	x	x	23µM*	x	u	x
CCCc1cc(=O)oc2cc(OCC(=O)NCCc3ccc(S(N)(=O)=O)cc3)ccc12	-2%	1%	-26%	6	-23%	45%
O=S(=O)(c1cccc(-c2csc(N/N=C/c3ccco3)n2)c1)N1CCOCC1	23µM*	16%	13µM*	-72*	16µM*	21%
CCOc1ccc(/C=N/NC(=O)c2cc3c(OC)cc(OC)c(OC)c3[nH]2)cc1	8.2µM*	-6%	u	-27	u	-34%
CC/C(=N\NC(=O)c1ccc(CN(C)S(=O)(=O)c2ccc(C)cc2)cc1)c1ccc(OC(F)F)cc1	u	u	21µM*	-16	u	-42%
CCc1nc2ccc(C(=O)N(C)CCCN(C)C)cn2c1N(C)CCCc1ccccc1	x	x	u	-12	u	x
COc1cc(C(=O)NCCN2C(=O)S/C(=C\c3cccs3)C2=O)cc(OC)c1OC	-4%	7%	16µM*	-5	u	0%
COc1ccc(/C=C2\SC(=NCc3ccccc3)N(Cc3ccccc3)C2=O)cc1OC	13µM*	-5%	u	-24	-19%	28%
Cc1nc2ccccc2c(=O)n1/N=C/c1cccs1	u	u	u	10	u	33%
COc1ccc(C(=O)O)cc1S(=O)(=O)N1CCN(Cc2ccc3c(c2)OCO3)CC1	-2%	x	-11%	18	26%	x
Cc1cc(C)cc(NC(=O)C2CCCN2S(=O)(=O)c2ccc3c(c2)n(C)c(=O)c(=O)n3C)c1 (stereo unspecified)	14%	0%	-3%	16	4%	18%
Cc1ncc(CCl)c2c1OC(C)(C)OC2	0%	-15%	23µM*	8	u	32%
Cc1ccc(OCC(=O)N2CCN(c3nnc(-c4ccc(C)cc4)c4ccccc34)CC2)cc1	u	u	23µM*	-87*	16µM*	u
CC1CCN(CCCCOc2ccc([N+](=O)[O-])cc2)CC1	-1%	-1%	-22%	-11	16%	2%
COc1cccc(N2CCN(C(=O)c3c4c(nc5ccccc35)C(=O)N(C3CCCCC3)C4)CC2)c1	x	x	16µM*	x	21µM*	x
